# Test results reported in the supplement of paper PMC6279402.
# Counter-ions that a name gives are not always drawn. ± gives the standard deviation of the averaged measurements.
# Tested on: A549
# Test: relative viability (normalised to negative control = 1, bortezomib = 0) (fraction); higher = less cytotoxic
# Conditions: inflammatory serum-free RHB-A with cytokines + LPS, 5 d + 24 h CellTiter-Blue
# [1] = compound 30 nM, GSK126 pretreatment: 5 uM GSK126
# [2] = compound 30 nM, GSK126 pretreatment: none (vehicle)
# [3] = compound 300 nM, GSK126 pretreatment: 5 uM GSK126
# [4] = compound 300 nM, GSK126 pretreatment: none (vehicle)
Compound,relative viability [1],relative viability [2],relative viability [3],relative viability [4]
CO[C@H]1C[C@@H]2CC[C@@H](C)[C@@](O)(O2)C(=O)C(=O)N2CCCC[C@H]2C(=O)O[C@H]([C@H](C)C[C@@H]2CC[C@@H](OP(C)(C)=O)[C@H](OC)C2)CC(=O)[C@H](C)/C=C(\C)[C@@H](O)[C@@H](OC)C(=O)[C@H](C)C[C@H](C)/C=C/C=C/C=C/1C [Deforolimus(MK-8669)],0.574 ± 0.039,0.591 ± 0.02,0.548 ± 0.03,0.523 ± 0.041
CC1(C)CNc2cc(NC(=O)c3cccnc3NCc3ccncc3)ccc21 [Motesanib Diphosphate],0.917 ± 0.035,0.864 ± 0.062,0.937 ± 0.14,0.918 ± 0.06
COc1cc2ncnc(Nc3ccc(F)c(Cl)c3)c2cc1OCCCN1CCOCC1 [Gefitinib(Iressa); Gefitinib],0.922 ± 0.11,0.873 ± 0.084,0.488 ± 0.11,0.472 ± 0.045
CC(C)(C#N)c1cc(Cn2cncn2)cc(C(C)(C)C#N)c1 [Anastrozole; Arimidex],0.743 ± 0.051,0.792 ± 0.039,0.804 ± 0.086,0.896 ± 0.04
Cc1ccc(Nc2nccc(N(C)c3ccc4c(C)n(C)nc4c3)n2)cc1S(N)(=O)=O [Pazopanib Hydrochloride],0.972 ± 0.12,0.935 ± 0.081,1.11 ± 0.096,1.09 ± 0.12
c1ccc2c(-c3cnn4cc(-c5ccc(N6CCNCC6)cc5)cnc34)ccnc2c1,1.01 ± 0.16,0.961 ± 0.15,1.1 ± 0.067,1.13 ± 0.093
Cc1csc(-c2nnc(Nc3ccc(Oc4ncccc4-c4ccnc(N)n4)cc3)c3ccccc23)c1,0.692 ± 0.11,0.593 ± 0.11,0.512 ± 0.076,0.441 ± 0.061
CC[C@]1(O)C[C@H]2CN(CCc3c([nH]c4ccccc34)[C@@](C(=O)OC)(c3cc4c(cc3OC)N(C=O)[C@H]3[C@@](O)(C(=O)OC)[C@H](OC(C)=O)[C@]5(CC)C=CCN6CC[C@]43[C@@H]65)C2)C1 [Vincristine sulfate],0.453 ± 0.072,0.289 ± 0.031,0.388 ± 0.035,0.303 ± 0.014
